Results as given in PMC8384837, “Expanding the binding specificity for RNA recognition by a PUF domain”.

Columns and labels:
Test in all cases: yeast three-hybrid, YBZ-1, SC-Leu-His + 0.5 mM 3-AT, 4 days
Conditions in all cases: tags: N-Gal4 AD-HA kept; label: inside an RPR1-promoter hybrid RNA with tandem MS2 sites; ssRNA
PUM1 PUF domain R4-INC = PUM1 PUF domain R4-INC (Homo sapiens, UniProt Q14671 828-1176, N971I;H972N;Q975C)
In short: (§1)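 Pumilio-1 PUF domain libraries, randomized (NNK) at the three base-contacting residues of each repeat, were co-expressed with matching RNA elements from a centromeric plasmid in strain YBZ-1 (LexA–MS2 coat fusion, HIS3 reporter). Transformants were plated on SC-Leu (input) and SC-Leu-His + 0.5 mM 3-AT (selection) for four days, and repeat regions were PCR-amplified and Illumina-sequenced. The interaction score is the log2 change in variant frequency from input to selection, with pseudocount 1 where absent.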

PUM1 PUF domain R1-RYE = PUM1 PUF domain R1-RYE (Homo sapiens, UniProt Q14671 828-1176, S863R;R864Y;Q867E)
In short: as §1

PUM1 PUF domain R5-NSD = PUM1 PUF domain R5-NSD (Homo sapiens, UniProt Q14671 828-1176, C1007N;R1008S;Q1011D)
In short: as §1

PUM1 PUF domain R6-NRR = molecular target: T1, PUM1 PUF domain R6-NRR (Homo sapiens, UniProt Q14671 828-1176, Y1044R;Q1047R)
T1 sequence: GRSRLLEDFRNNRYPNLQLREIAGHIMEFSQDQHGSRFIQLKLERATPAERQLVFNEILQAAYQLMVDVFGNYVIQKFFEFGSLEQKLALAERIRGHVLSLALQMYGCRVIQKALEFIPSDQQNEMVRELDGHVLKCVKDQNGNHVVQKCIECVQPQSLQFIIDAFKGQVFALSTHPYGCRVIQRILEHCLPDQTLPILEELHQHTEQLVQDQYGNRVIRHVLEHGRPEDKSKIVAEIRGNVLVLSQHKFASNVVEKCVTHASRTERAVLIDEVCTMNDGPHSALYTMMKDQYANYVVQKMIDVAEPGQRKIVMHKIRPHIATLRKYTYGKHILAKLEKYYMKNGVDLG
In short: as §1

PUM1 PUF domain R5-KLC = PUM1 PUF domain R5-KLC (Homo sapiens, UniProt Q14671 828-1176, C1007K;R1008L;Q1011C)
In short: as §1

PUM1 PUF domain R5-LWR = PUM1 PUF domain R5-LWR (Homo sapiens, UniProt Q14671 828-1176, C1007L;R1008W;Q1011R)
In short: as §1

PUM1 PUF domain R5-GKC = PUM1 PUF domain R5-GKC (Homo sapiens, UniProt Q14671 828-1176, C1007G;R1008K;Q1011C)
In short: as §1

PUM1 PUF domain R3-DFA = PUM1 PUF domain R3-DFA (Homo sapiens, UniProt Q14671 828-1176, C935D;R936F;Q939A)
In short: as §1

PUM1 PUF domain R5-GFI = PUM1 PUF domain R5-GFI (Homo sapiens, UniProt Q14671 828-1176, C1007G;R1008F;Q1011I)
In short: as §1

PUM1 PUF domain R1-KDR = PUM1 PUF domain R1-KDR (Homo sapiens, UniProt Q14671 828-1176, S863K;R864D;Q867R)
In short: as §1

GGCUAGAACUAGUGGAUCCCCCGGCGCCCGGCGGCUCGAGCCCGGGUAAGUGUAUAUAGUCUGCAUGCCGCCGGGCGCCAUGCCUGCAGGUCGACUCUAGAAAACAUG
binding signal (PUM1 PUF domain R4-INC): 4.14 log2 enrichment (interaction score)

GGCUAGAACUAGUGGAUCCCCCGGCGCCCGGCGGCUCGAGCCCGGGUAAGUGUAAAUUGUCUGCAUGCCGCCGGGCGCCAUGCCUGCAGGUCGACUCUAGAAAACAUG
binding signal (PUM1 PUF domain R1-RYE): 2.61 log2 enrichment (interaction score)

GGCUAGAACUAGUGGAUCCCCCGGCGCCCGGCGGCUCGAGCCCGGGUAAGUGUUAAUAGUCUGCAUGCCGCCGGGCGCCAUGCCUGCAGGUCGACUCUAGAAAACAUG
binding signal (PUM1 PUF domain R5-NSD): 4.22 log2 enrichment (interaction score)

GGCUAGAACUAGUGGAUCCCCCGGCGCCCGGCGGCUCGAGCCCGGGUAAGUGCAAAUAGUCUGCAUGCCGCCGGGCGCCAUGCCUGCAGGUCGACUCUAGAAAACAUG
binding signal (PUM1 PUF domain R6-NRR): 4.48 log2 enrichment (interaction score)

GGCUAGAACUAGUGGAUCCCCCGGCGCCCGGCGGCUCGAGCCCGGGUAAGUGUCAAUAGUCUGCAUGCCGCCGGGCGCCAUGCCUGCAGGUCGACUCUAGAAAACAUG
binding signal (PUM1 PUF domain R5-KLC): 2.5 log2 enrichment (interaction score) | binding signal (PUM1 PUF domain R5-LWR): 3.23 log2 enrichment (interaction score) | binding signal (PUM1 PUF domain R5-GKC): 2.56 log2 enrichment (interaction score)

GGCUAGAACUAGUGGAUCCCCCGGCGCCCGGCGGCUCGAGCCCGGGUAAGUGUAAAUAGUCUGCAUGCCGCCGGGCGCCAUGCCUGCAGGUCGACUCUAGAAAACAUG
binding signal (PUM1 PUF domain R5-GKC): 0.78 log2 enrichment (interaction score) | binding signal (PUM1 PUF domain R3-DFA): 6.17 log2 enrichment (interaction score) | binding signal (PUM1 PUF domain R5-GFI): 6.14 log2 enrichment (interaction score) | binding signal (PUM1 PUF domain R6-NRR): 4.3 log2 enrichment (interaction score)

GGCUAGAACUAGUGGAUCCCCCGGCGCCCGGCGGCUCGAGCCCGGGUAAGUGUAAAUCGUCUGCAUGCCGCCGGGCGCCAUGCCUGCAGGUCGACUCUAGAAAACAUG
binding signal (PUM1 PUF domain R1-RYE): 1.44 log2 enrichment (interaction score) | binding signal (PUM1 PUF domain R1-KDR): 3.98 log2 enrichment (interaction score)
